According to PubChem BioAssay (NCI):
This is part of a sample that, as a whole, favours compounds with a hit. Of some 83,000 tested, about 20% had one in any assay.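 How to read the values: 0–100, growth inhibition (40 = 60% inhibited); 0, no net growth; -100 to 0, cell death (-40 = 40% of starting cells died; -100 = all dead).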 A number with no mark means an inactive call. The source made the active and inactive calls. Rule for the calls: active = growth percent below 10; inactive = the rest.

Each molecule was assayed on OVCAR-4 ovarian (assay: NCI-60 one-dose screen, 48 h (100 = growth as untreated, 0 = no growth, -100 = all killed)). Settings: 10 µM unless noted.

Row | Structure (SMILES) | growth
1 | Nc1c(C(=O)Nc2ccccn2)sc2nc3c(cc12)CCCC3 | 74.9%
2 | Cc1nnc(/N=C2\NC(=O)/C(=C/c3ccsc3)S2)s1 | 90.6%
3 | Cc1cc(Nc2nc(SCc3ccc(C(=O)Nc4ccc(F)cc4N)cc3)nn3cccc23)n[nH]1 | 40.8%
4 | Oc1c(CCl)cc(Cl)cc1Cc1cc(Cl)cc(Cc2cc(Cl)cc(CCl)c2O)c1O | 48%
5 | COc1ccc(C2N(c3cc(OC)c(OC)c(OC)c3)C(=O)C2(F)F)cc1F (stereo not drawn) | 58.3%
6 | COc1cc2c(cc1OC)C(Sc1ccc(Cl)cc1)c1c(nc(N)c(C#N)c1N)O2 (stereo not drawn) | -14.8% (active)

Each molecule was assayed on SK-OV-3 ovarian in the same assay as above. Settings: 10 µM unless noted.

Row | Structure (SMILES) | growth
7 | COc1ccc2c(c1)OC13Oc4cc(OC)ccc4C=C1CCCCC3=C2 | 80.8%
8 | C/C(=N/Nc1nc2ccccc2n1C)c1ccccn1 | -0.894% (active)
9 | Cc1nc2sc(C(=O)Nc3cccc4ccccc34)c(N)c2cc1C(C)O (stereo not drawn) | 32.1%
10 | N#Cc1c(-c2ccc(F)cc2)c(C#N)c2c(C#N)c(N)nn2c1N | 82.2%
11 | CCOc1ccc(C2N(c3cc(OC)c(OC)c(OC)c3)C(=O)C2(F)F)cc1 (stereo not drawn) | 71.9%
12 | CCOc1ccccc1C(=O)/C=C/c1cc2ccccc2[nH]c1=O | 18.8%
13 | Cc1ccc(C2=N[C@H]3CCC[C@@H]3N(c3ccccc3)C(C(Cl)Cl)=N2)cc1 | 111%
14 | COc1cc(/C=C/CO)cc(OC)c1O[C@@H]1O[C@H](CO)[C@@H](O)[C@H](O)[C@H]1O | 100%
15 | COc1ccc(C(=S)c2cc(OC)c(OC)c(OC)c2)cc1OC(=O)CCl | 25.3%
16 | O=C1CCC23OC(c4ccccc4N12)C(O)C(O)C3O (stereo not drawn) | 117%
17 | COc1cc(/C=C/C(=O)c2cccs2)ccc1OCc1ccc(Cl)nc1 | 105%
18 | O=c1c2ccccc2oc2ccc(OCCCCCN3CCCCCC3)cc12 | 93.5%
19 | C=C1C(=O)O[C@H]2[C@H]1CC/C(COC(=O)NCC(=O)Nc1ccc(OC)c(C(N)=O)c1O)=C\CC[C@@]1(C)O[C@@H]21 | 100%
20 | COc1ccc(-c2[nH]c3ccccc3c2C=C(C#N)C#N)cc1 | 28.7%
21 | COC(=O)/C=C/c1cc(OC(C)=O)c2c(c1)C(C(=O)OC)C(c1ccc(OC(C)=O)c(OC(C)=O)c1)O2 (stereo not drawn) | 18.8%
22 | Nc1cc(N)c(S(=O)(=O)O)cc1N=Nc1cc([N+](=O)[O-])ccc1O | 93.8%
23 | CC1CCN(CCCCCOc2ccc3oc4ccccc4c(=O)c3c2)CC1 | 93.9%
24 | CCOC(=O)C1=C(C)n2nc(CC#N)c(C#N)c2NC1c1ccc(Cl)cc1 (stereo not drawn) | 105%
25 | Cc1cccc(C)c1NCc1nnc(-c2ccco2)o1 | 87%

Row | Structure (SMILES) | growth
26 | COC(=O)/C=C1\SC(=Nc2cccc(Cl)c2)N(CCc2c[nH]c3ccccc23)C1=O | 83.8%
27 | COc1ccc(C(C)c2cc(OC)c(OC)c(OC)c2)cc1 (stereo not drawn) | 33.2%
28 | CCO/C=N/S(=O)(=O)c1cc2c(cc1Cl)NC=NS2(=O)=O | 104%
29 | COc1ccc([C@H]2[C@@H](F)C(=O)N2c2cc(OC)c(OC)c(OC)c2)cc1F | 33.4%
30 | O=C(CN1N=C(c2ccc(F)cc2)CCC1=O)Nc1nccs1 | 97.7%
31 | Nc1cc(N)nc(SCC(=O)O)n1 | 105%
32 | CCOC(=O)NCCc1nc2c([nH]1)c(=O)n(C)c(=O)n2C | 122%
33 | CC1(c2ccccc2Cl)NC(=O)NC1=O (stereo not drawn) | 97.3%
34 | C=C1C(=O)O[C@H]2[C@H]1CC/C(COC(=O)n1ccnc1)=C\CC[C@@]1(C)O[C@@H]21 | 102%
35 | COc1ccccc1-c1ccc2nc(NC(=O)Nc3cc(C(F)(F)F)cc(C(F)(F)F)c3)sc2c1 | -13.2% (active)
36 | O=C1NC(SCc2ccc(F)cc2)=N/C1=C/c1cccc(OCc2ccc(Cl)cc2)c1 | 55.4%
37 | O=C(CCc1nnc2sc(OCc3ccccc3)nn12)c1nc2ccc([N+](=O)[O-])cc2[nH]1 | 77.3%
38 | Nc1c(C(=O)Nc2ccccn2)sc2nc3c(cc12)CCCC3 | 42.4%
39 | Cc1nnc(/N=C2\NC(=O)/C(=C/c3ccsc3)S2)s1 | 89.5%
40 | Cc1cc(Nc2nc(SCc3ccc(C(=O)Nc4ccc(F)cc4N)cc3)nn3cccc23)n[nH]1 | 17.9%
41 | Oc1c(CCl)cc(Cl)cc1Cc1cc(Cl)cc(Cc2cc(Cl)cc(CCl)c2O)c1O | 36%
42 | COc1ccc(C2N(c3cc(OC)c(OC)c(OC)c3)C(=O)C2(F)F)cc1F (stereo not drawn) | 75.5%
43 | COc1cc2c(cc1OC)C(Sc1ccc(Cl)cc1)c1c(nc(N)c(C#N)c1N)O2 (stereo not drawn) | 56.1%

Each molecule was assayed on IGROV1 ovarian in the same assay as above. Settings: 10 µM unless noted.

Row | Structure (SMILES) | growth
44 | COc1ccc2c(c1)OC13Oc4cc(OC)ccc4C=C1CCCCC3=C2 | 99.3%
45 | C/C(=N/Nc1nc2ccccc2n1C)c1ccccn1 | 18%
46 | Cc1nc2sc(C(=O)Nc3cccc4ccccc34)c(N)c2cc1C(C)O (stereo not drawn) | 31.7%
47 | CCOc1ccc(C2N(c3cc(OC)c(OC)c(OC)c3)C(=O)C2(F)F)cc1 (stereo not drawn) | 37.8%
48 | CCOc1ccccc1C(=O)/C=C/c1cc2ccccc2[nH]c1=O | 1.32% (active)
49 | Cc1ccc(C2=N[C@H]3CCC[C@@H]3N(c3ccccc3)C(C(Cl)Cl)=N2)cc1 | 98.7%
50 | COc1cc(/C=C/CO)cc(OC)c1O[C@@H]1O[C@H](CO)[C@@H](O)[C@H](O)[C@H]1O | 104%
51 | COc1ccc(C(=S)c2cc(OC)c(OC)c(OC)c2)cc1OC(=O)CCl | 24.4%
52 | O=C1CCC23OC(c4ccccc4N12)C(O)C(O)C3O (stereo not drawn) | 98.2%
53 | COc1cc(/C=C/C(=O)c2cccs2)ccc1OCc1ccc(Cl)nc1 | 76.8%
54 | O=c1c2ccccc2oc2ccc(OCCCCCN3CCCCCC3)cc12 | 77.2%
55 | C=C1C(=O)O[C@H]2[C@H]1CC/C(COC(=O)NCC(=O)Nc1ccc(OC)c(C(N)=O)c1O)=C\CC[C@@]1(C)O[C@@H]21 | 21.6%
56 | COc1ccc(-c2[nH]c3ccccc3c2C=C(C#N)C#N)cc1 | 12.3%
57 | COC(=O)/C=C/c1cc(OC(C)=O)c2c(c1)C(C(=O)OC)C(c1ccc(OC(C)=O)c(OC(C)=O)c1)O2 (stereo not drawn) | 20.1%
58 | Nc1cc(N)c(S(=O)(=O)O)cc1N=Nc1cc([N+](=O)[O-])ccc1O | 106%
59 | CCOC(=O)C1=C(C)n2nc(CC#N)c(C#N)c2NC1c1ccc(Cl)cc1 (stereo not drawn) | 84.1%
60 | Cc1cccc(C)c1NCc1nnc(-c2ccco2)o1 | 85.3%
61 | COC(=O)/C=C1\SC(=Nc2cccc(Cl)c2)N(CCc2c[nH]c3ccccc23)C1=O | 53.7%

Row | Structure (SMILES) | growth
62 | COc1ccc(C(C)c2cc(OC)c(OC)c(OC)c2)cc1 (stereo not drawn) | 28.5%
63 | CCO/C=N/S(=O)(=O)c1cc2c(cc1Cl)NC=NS2(=O)=O | 104%
64 | COc1ccc([C@H]2[C@@H](F)C(=O)N2c2cc(OC)c(OC)c(OC)c2)cc1F | 31.9%
65 | O=C(CN1N=C(c2ccc(F)cc2)CCC1=O)Nc1nccs1 | 100%
66 | Nc1cc(N)nc(SCC(=O)O)n1 | 106%
67 | CCOC(=O)NCCc1nc2c([nH]1)c(=O)n(C)c(=O)n2C | 97.1%
68 | CC1(c2ccccc2Cl)NC(=O)NC1=O (stereo not drawn) | 106%
69 | C=C1C(=O)O[C@H]2[C@H]1CC/C(COC(=O)n1ccnc1)=C\CC[C@@]1(C)O[C@@H]21 | 77.7%
70 | COc1ccccc1-c1ccc2nc(NC(=O)Nc3cc(C(F)(F)F)cc(C(F)(F)F)c3)sc2c1 | 42.4%
71 | O=C1NC(SCc2ccc(F)cc2)=N/C1=C/c1cccc(OCc2ccc(Cl)cc2)c1 | 26.6%
72 | O=C(CCc1nnc2sc(OCc3ccccc3)nn12)c1nc2ccc([N+](=O)[O-])cc2[nH]1 | 93.8%
73 | Nc1c(C(=O)Nc2ccccn2)sc2nc3c(cc12)CCCC3 | 55.2%
74 | Cc1nnc(/N=C2\NC(=O)/C(=C/c3ccsc3)S2)s1 | 90.7%
75 | Cc1cc(Nc2nc(SCc3ccc(C(=O)Nc4ccc(F)cc4N)cc3)nn3cccc23)n[nH]1 | 33.6%
76 | Oc1c(CCl)cc(Cl)cc1Cc1cc(Cl)cc(Cc2cc(Cl)cc(CCl)c2O)c1O | 37.8%
77 | COc1ccc(C2N(c3cc(OC)c(OC)c(OC)c3)C(=O)C2(F)F)cc1F (stereo not drawn) | 44.2%
78 | COc1cc2c(cc1OC)C(Sc1ccc(Cl)cc1)c1c(nc(N)c(C#N)c1N)O2 (stereo not drawn) | -25.5% (active)
